The record followed here is PubChem BioAssay (NCATS).

Values without a mark were called inactive. Inconclusive results are not listed. Active and inactive are the calls of the source. Calls follow the shape of the dose curve; as a rule, active = well fitted curve in the direction sought with a large enough effect; inconclusive = small, poorly fitted or top-dose-only effect, or another doubt; inactive = no such curve, though single readings can be large; an effect the other way counts as inactive or inconclusive.

Experiment [1] in a line: qHTS for inhibitors of adenylyl cyclases using a fission yeast platform: a pilot screen against the NCATS LOPAC library (AID 1347410).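 Also: plate controls were DMSO vehicle for no effect and DPI positive control for full effect.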 The method, boiled down:
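Growth medium went into the plates first, then compounds were pinned (final up to 57 µM), then CHP2027 yeast were added. Plates were incubated overnight (18 h) at 30C in the dark, and GFP was measured by laser scanning cytometry.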
For orientation: In qHTS, concentration-response curves come from the screen itself.

The target in experiment [2] is Protein phosphatase 1D (Homo sapiens) (UniProt O15297). As to the kind of experiment: RapidFire Mass Spectrometry qHTS Assay for Modulators of WT P53-Induced Phosphatase 1 (WIP1) (AID 1347424).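 Also: amount of dephosphorylated VEPPL-S-QETFS peptide product formed by WIP1; series mostly up to about 63 µM; plate controls were DMSO wells for no effect and GSK830371 inhibitor control at 10 µM for full effect.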 The method, boiled down:
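Mass-spectrometric measurement of dephosphorylated peptide after a 5 min room-temperature reaction of 10 nM WIP1 with 2 uM phosphopeptide, following 1 h compound preincubation in 30 mM MgCl2 buffer.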

The target is the same in experiment [3]. Nature of the experiment: Rhodamine-PBP qHTS Assay for Modulators of WT P53-Induced Phosphatase 1 (WIP1) (AID 1347425). Also: % of control where 0% means no effect. The method, boiled down:
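Steps: enzyme with Rh-PBP sensor and compounds, room-temperature incubation of 1 hr, baseline read, addition of VEPPL-pS-QETFS (10 uM final), kinetic fluorescence reads at 525/598 nm. Activity equals final minus baseline signal.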

The target of experiment [4] is Single-stranded DNA cytosine deaminase (Homo sapiens) (UniProt Q9GZX7). As to the kind of experiment: Validation qHTS assay for inhibitors of Activation Induced Cytidine Deaminase (AID): AID signal (AID 1347429). Also: potency is read from the fitted curve at half-maximal effect. As to activity change, negative = inhibition: % is scaled to controls: 0 for no effect and ±100 for the full control effect. The gist of the method: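 Compounds (up to 114 uM final) are tested against AID plus UDG using DJC20/DJC23 FRET substrate. Reactions incubate 4 hr at room temperature, receive NaOH for 30 min, and are read at Ex 540/Em 590 nm.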
Single-stranded DNA cytosine deaminase (Homo sapiens), sequence (Q9GZX7 whole entry, looked up): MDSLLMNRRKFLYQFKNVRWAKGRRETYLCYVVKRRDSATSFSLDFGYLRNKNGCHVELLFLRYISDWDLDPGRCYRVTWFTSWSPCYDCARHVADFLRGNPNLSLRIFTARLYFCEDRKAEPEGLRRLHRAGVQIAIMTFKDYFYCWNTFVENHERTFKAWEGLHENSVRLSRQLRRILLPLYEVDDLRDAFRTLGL

Experiment [5] can be described thus: Primary qHTS for inhibitors of La Crosse Virus (LACV) - induced cell death in SH-SY5Y cells (AID 1508616).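 Also: top concentration of the series differs between compounds; 0% = infected DMSO wells and 100% = uninfected DMSO wells; higher means more rescue of cells from virus-induced death.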 The method, boiled down:
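Screening measures cell viability in LACV-infected SH-SY5Y cultures. Compound was added before virus (0.01 MOI), and ATP was detected by luminescence 6 days later.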

Experiment [6] concerns the target Calcium and integrin-binding protein 1 (Homo sapiens) (UniProt Q99828). As to the kind of experiment: Validation qHTS for Identification of Calcium Integrin Binding protein 1 (CIB1) Competitor (AID 1508618). Also: % is scaled to controls: 0 for no effect and ±100 for the full control effect. The method, boiled down: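 In this qHTS validation, the LOPAC set (up to 114 uM) was tested for blocking CIB1 binding to a fluorescein-tagged alphaIIb peptide, with FP detection at 480/540 nm.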

For experiment [7] the target is unchanged. As to the kind of experiment: Primary qHTS for Identification of Calcium Integrin Binding Protein 1 (CIB1) Competitor (AID 1508620). Also: potency is read from the fitted curve at half-maximal effect.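 As to activity change, negative = inhibition: GST tagged CIB1 binding a fluorescein labelled alphaIIb integrin peptide tracer; top concentration of the series differs between compounds; % is scaled to controls: 0 for no effect and ±100 for the full control effect.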 The gist of the method:
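Fluorescence polarization competition: CIB1-GST (1 uM final) preincubated with compound 15 min at room temperature, then FITC-labeled alphaIIb peptide (100 nM final) added for another 15 min. Polarization read at Ex 480/Em 540.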

A short description of experiment [8]: qHTS to identify inhibitors of the type 1 interferon - major histocompatibility complex class I in skeletal muscle: primary screen against the NCATS Mechanism Interrogation Plate v5.0 (MIPE) Libary (AID 1347411). Also: nearly all actives have a fitted effect of over 65% in size. Also: potency is read from the fitted curve at half-maximal effect.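 As to activity change, negative = inhibition: plate controls were vehicle for no effect and reference inhibitor for full effect.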 The gist of the method: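 IFN-beta-driven (4 ng/ml) HLA-B-HiBit expression in CRISPR-tagged C25cl48 myoblasts; compounds 11-pt, 1:3, max 46 uM, 24 hr exposure; lytic NanoLuc complementation luminescence.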

The target of experiment [9] is Calcium and integrin-binding protein 1 (Homo sapiens) (UniProt Q99828). Nature of the experiment: Confirmatory qHTS for Identification of Calcium Integrin Binding Protein 1 (CIB1) Competitor (AID 1508617). Also: nearly all actives have a fitted effect of over 65% in size. Also: potency is read from the fitted curve at half-maximal effect. As to activity change, negative = inhibition: % is scaled to controls: 0 for no effect and ±100 for the full control effect. The gist of the method:
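Binding competition between test compounds and fluorescent alphaIIb peptide for 1 uM CIB1-GST is monitored by FP at 480/540 nm. Final compound range is up to 114 uM; unlabeled peptide serves as reference competitor.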

Protein phosphatase 1D (Homo sapiens), sequence (O15297 whole entry, looked up): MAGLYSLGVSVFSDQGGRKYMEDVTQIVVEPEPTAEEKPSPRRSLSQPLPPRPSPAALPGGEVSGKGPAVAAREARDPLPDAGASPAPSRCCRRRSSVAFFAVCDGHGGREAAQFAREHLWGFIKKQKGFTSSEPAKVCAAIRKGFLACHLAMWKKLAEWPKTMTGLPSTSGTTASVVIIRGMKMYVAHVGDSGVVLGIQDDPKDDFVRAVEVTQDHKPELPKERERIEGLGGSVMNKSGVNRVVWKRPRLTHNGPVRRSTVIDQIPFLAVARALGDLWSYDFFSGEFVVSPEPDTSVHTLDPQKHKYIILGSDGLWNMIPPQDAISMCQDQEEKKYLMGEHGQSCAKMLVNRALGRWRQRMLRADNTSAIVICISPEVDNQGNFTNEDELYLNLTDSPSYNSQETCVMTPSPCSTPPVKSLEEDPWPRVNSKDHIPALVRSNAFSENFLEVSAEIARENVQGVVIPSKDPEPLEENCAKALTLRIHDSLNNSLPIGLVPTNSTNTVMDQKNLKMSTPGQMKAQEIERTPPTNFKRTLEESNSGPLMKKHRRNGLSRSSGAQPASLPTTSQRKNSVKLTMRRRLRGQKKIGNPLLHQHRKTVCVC
Calcium and integrin-binding protein 1 (Homo sapiens), sequence (Q99828 whole entry, looked up): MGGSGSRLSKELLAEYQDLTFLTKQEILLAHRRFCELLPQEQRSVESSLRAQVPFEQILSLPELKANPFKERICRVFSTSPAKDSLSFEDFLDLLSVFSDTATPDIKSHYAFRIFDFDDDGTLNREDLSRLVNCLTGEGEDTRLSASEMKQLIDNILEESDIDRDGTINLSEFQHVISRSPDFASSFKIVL

`CC(C)(C)c1ccc(C(O)CCCN2CCC(C(O)(c3ccccc3)c3ccccc3)CC2)cc1` (stereo not drawn): the compound was called inactive in experiment [1], in experiment [2], in experiment [3], in experiment [5] and in experiment [6]. Besides, the Potency entry in [4] and in [7] was “inactive” throughout.

`Cc1nc(N)sc1-c1ccnc(Nc2ccc(N3CCOCC3)cc2)n1`: the Potency in experiment [8] was 3.7 µM (active).

Regarding `COc1ccc(C2CC(c3ccccc3)=NN2c2ccc(S(N)(=O)=O)cc2)cc1` (stereo not drawn), the Potency entry in experiment [8] and in experiment [7] was “inactive” throughout.

Regarding `COc1cc(NC(=O)c2ccc(-c3ccc(Cl)cc3)o2)cc(OC)c1`, the Potency entry in [8] is “inactive”.

With `NS(=O)(=O)c1cccc2c1C(=O)c1cccc(O)c1C2=O`, the Potency in experiment [8] was 0.415 µM (active). For the same compound, in [7], the Potency result is “inactive”.

With `Clc1ccc(C(c2ccc(Cl)cc2)n2cc[n+](CC(OCc3ccc(Cl)cc3Cl)c3ccc(Cl)cc3Cl)c2)cc1` (stereo not drawn), the compound was called inactive in [1], in experiment [5] and in experiment [6]. For the same compound, the Potency in [8] was 16.5 µM (active). Also, the Potency entry in [4] and in experiment [7] was “inactive” throughout.

Take `CC1(C)CCC2=C(O1)c1ccccc1C(=O)C2=O`: the outcome in experiment [1] and in experiment [6] was inactive. In addition, the Potency in experiment [4] is 7.08 µM (active).

For the compound `CC(C)C(C)C=CC(C)C1CCC2C3=CC=C4CC(O)CCC4(C)C3CCC21C` (stereo not drawn), the Potency entry in [8] and in [7] was “inactive” throughout.

For the compound `C=C1C(=O)[C@@]23C(CC[C@@H]1[C@H]2O)[C@@]12CO[C@]3(O)[C@@H](O)[C@@H]1C(C)(C)CC[C@@H]2O` (stereo partly drawn), the Potency is 6.58 µM (active) in [8], 25.1 µM (active) in experiment [9] and 44.7 µM (active) in experiment [7].

With `O=C(O)c1c(Cl)c(Cl)c(Cl)c(Cl)c1-c1c2cc(I)c(=O)c(I)c-2oc2c(I)c(O)c(I)cc12`, the Potency in [8] is 8.29 µM (active). Further, the Potency result in [9] was “inactive”.

For the compound `O=C(N[C@@H](c1ccccc1)[C@@H]1CCCCN1)c1cccc(C(F)(F)F)c1Cl`, the Potency result in experiment [8] and in experiment [7] was “inactive” each time.

On to `CC(C)(C)COc1ccc(-n2cc(C(=O)O)cn2)cc1C#N`, for which, in experiment [8], the Potency result was “inactive”.

`Cc1ccc(C(=O)Nc2cccc(C(F)(F)F)c2)cc1Nc1nc(-c2cccnc2)nc2c1cnn2C`: the Potency in [8] is 33 µM (active). In addition, in [7], the Potency result was “inactive”.

`Nc1ncnc2c1nc(Cl)n2[C@@H]1O[C@H](CO)[C@@H](O)[C@@H]1O`: the Potency entry in experiment [8] and in experiment [7] was “inactive” in each case.

With `c1ccc2c(Cc3c[nH]c4ccccc34)c[nH]c2c1`, the Potency entry in [8] and in experiment [7] was “inactive” in each case.

For the compound `CNC(=O)c1ccc2cc(C3(O)CCn4cncc43)ccc2c1` (stereo not drawn), in experiment [8], the Potency result is “inactive”.

With `COc1cc(N2CCC(N3CCN(C)CC3)CC2)ccc1Nc1ncnc(Nc2ccccc2S(=O)(=O)C(C)C)n1`, in experiment [8], the Potency was 4.15 µM (active).

Turning to `O=c1cc(-c2ccc(O)cc2)oc2cc(O)cc(O)c12`, the result in experiment [1], in experiment [5] and in [6] was inactive. Further, the Potency entry in experiment [4] and in experiment [7] was “inactive” each time.

In the case of `CCN(CC)CCNC(=O)c1ccc(N)cc1`, the compound was called inactive in [1], in experiment [2], in [3], in experiment [5] and in [6]. Also, in experiment [7], the Potency entry is “inactive”.

Consider `CCCCCCCCCCCC1=C(O)C(=O)C=C(O)C1=O`, for which the Potency result in [8] and in experiment [7] was “inactive” throughout.

Consider `c1ccc2c(-c3cnn4cc(-c5ccc(N6CCNCC6)cc5)cnc34)ccnc2c1`, for which the Potency in [8] was 7.39 µM (active). In [7], the Potency entry was “inactive”.

For the compound `O=C(Nc1cc(Cl)cc2c1[nH]c1cnccc12)c1cccnc1`, the Potency result in experiment [8] and in experiment [7] was “inactive” in each case.

`C[C@]12CC[C@@H]3c4ccc(O)cc4C[C@@H](CCCCCCCCCS(=O)CCCC(F)(F)C(F)(F)F)[C@H]3[C@H]1CC[C@H]2O` (stereo partly drawn): in experiment [8], the Potency entry is “inactive”.

Turning to `CCCCCN(C)CCC(O)(P(=O)(O)O)P(=O)(O)O`, the activity change, negative = inhibition in experiment [8] is -11.6% [at 5.1 µM]. Further, in experiment [4], the Potency entry was “inactive”. Further, the outcome in experiment [5] was inactive.

In the case of `O=C(NC1CCOCC1)c1ccc(-c2cc(-c3cn[nH]c3-c3ccccn3)ccn2)cc1`, in [8], the Potency entry was “inactive”.

`O=C(O)c1ccc(-c2c[nH]c3ncc(-c4ccccc4)cc23)cc1C1CCCC1`: the Potency entry in [8] and in experiment [7] was “inactive” in each case.

For `Clc1ccc(CCC(Cn2ccnc2)Sc2c(Cl)cccc2Cl)cc1` (stereo not drawn), in experiment [8], the Potency result was “inactive”.

Consider `NC(=O)c1cnc(-c2ccc(C3(N)CCC3)cc2)c(-c2ccccc2)c1`, for which, in experiment [8], the Potency entry was “inactive”.

`O=C(O)c1cc(O)c2c(c1)C(=O)c1cccc(O)c1C2=O`: the Potency result in [8] is “inactive”.

Regarding `COCCOC(=O)C1=C(C)NC2=C(C(=O)CC(c3ccccc3OC)C2)C1c1cccc(O)c1` (stereo not drawn), the Potency result in [8] and in [7] was “inactive” each time.

Take `Cc1cnc(C(=O)O)c[n+]1[O-]`: the Potency entry in experiment [8] was “inactive”.

For `CCCNC(=O)NS(=O)(=O)c1ccc(Cl)cc1`, the outcome in experiment [1], in [2], in experiment [3], in [5] and in experiment [6] was inactive. Moreover, the Potency entry in [4] and in experiment [7] was “inactive” throughout.

As for `O=C(Nc1c(Cl)cncc1Cl)c1ccc(OC(F)F)c(OCC2CC2)c1`, the Potency entry in [8] and in experiment [7] was “inactive” in each case.

As for `COc1cccc2c1CCCC2CCCN1CCN(C2CCCCC2)CC1` (stereo not drawn), the Potency result in experiment [8] and in experiment [7] was “inactive” each time.

With `O=C(O)c1ccccc1C(=O)Nc1ccc(-c2ccccc2)cc1`, in experiment [8], the Potency is 29.4 µM (active). Moreover, the Potency result in experiment [7] was “inactive”.

`CN(C)Cc1ccc(-c2nc3cccc4c3n2CCNC4=O)cc1`: the Potency in [8] was 14.7 µM (active). Also, in experiment [7], the Potency entry is “inactive”.

`COc1ccc(-c2coc3cc(O)cc(O)c3c2=O)cc1`: the Potency in [8] was 16.5 µM (active). In [7], the Potency entry is “inactive”.

On to `O=C(O)CCC1CCC(c2cc(F)ccc2F)(S(=O)(=O)c2ccc(Cl)cc2)CC1` (stereo not drawn), for which the Potency entry in [8] and in experiment [7] was “inactive” each time.

Regarding `Nc1ncnc2ccccc12`, the Potency result in [8] and in [7] was “inactive” throughout.

Consider `CC1CCC(C(=O)N(c2cc(C#CC(C)(C)C)sc2C(=O)O)C2CCC(O)CC2)CC1` (stereo not drawn), for which the Potency entry in experiment [8] and in [7] was “inactive” in each case.

For `COc1ccc(-c2nc(N3CCOCC3)c3sc(CN(C)c4ncc(C(=O)NO)cn4)cc3n2)cn1`, the Potency in experiment [8] is 0.033 µM (active). Besides, the Potency result in experiment [7] was “inactive”.

For the compound `Cc1ccc(C(C)(O)c2nc3ccccc3s2)c(C)c1` (stereo not drawn), the Potency result in [8] and in experiment [7] was “inactive” each time.

Take `CCn1c(C(=O)N(C2CC2)C2CC2)cc2c3c(ncn3C)c(Nc3cc(C)n(C)n3)nc21`: the Potency entry in [8] and in [7] was “inactive” each time.

On to `CCOC(CN1C(=O)[C@](CC(=O)Nc2ccc(C)cc2)(NC(=O)Nc2ccc(C)cc2)c2ccccc21)OCC`, for which the Potency entry in experiment [8] and in [7] was “inactive” each time.

On to `CCCCCNC(=O)N1CCC(CN(Cc2ccc(Cl)cc2)Cc2ccc([N+](=O)[O-])s2)C1` (stereo not drawn), for which the Potency result in [8] and in experiment [7] was “inactive” in each case.

In the case of `O=C(CCN1CCN(C(=O)OCc2cc(Cl)cc(Cl)c2)CC1)c1ccc2[nH]c(=O)oc2c1`, the Potency result in [8] and in experiment [7] was “inactive” throughout.

Take `C=C1C(=O)OC(CCCCCCCC)C1C(=O)O` (stereo not drawn): the Potency in experiment [8] is 18.6 µM (active). In addition, the Potency result in [7] is “inactive”.

On to `CC(=O)Nc1ccc([C@H](C)C(=O)Nc2ncc(C(C)C)s2)cc1`, for which the Potency in [8] is 5.87 µM (active). The Potency result in experiment [7] was “inactive”.

For the compound `N#Cc1ccc(NC(=O)Nc2ccccc2Br)c2n[nH]nc12`, the Potency entry in experiment [8] and in experiment [7] was “inactive” in each case.

As for `Cc1ccc(/C=N/NC(=O)c2ccccc2Oc2ccccc2)o1`, the Potency result in experiment [8] and in experiment [7] was “inactive” in each case.
